# Test results published in PubChem BioAssay (NCATS).
# Records with an inconclusive call do not appear. Entries that show only a call come without a potency. Activity calls are given as the source filed them. Unless noted, calls come from the whole dose curve; as a rule, active = well fitted curve in the direction sought with a large enough effect; inconclusive = small, poorly fitted or top-dose-only effect, or another doubt; inactive = no such curve, though single readings can be large; an effect the other way counts as inactive or inconclusive.
# Test system: not listed separately
# Experiment: Confirmation and Secondary Assay for Modulators of Hemoglobin Beta Chain Splicing at IVS2 705 locus (AID 930);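 note: HeLa cells stably expressing the EGFP-705 splicing reporter; GFP fluorescence per well restored by corrected splicing of the IVS2-705 intron in EGFP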
# Details: HeLa EGFP-705 splicing reporter, GFP fluorescence, 48 h; series mostly up to 46.1 µM
# Summary of the method: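 HeLa IVS2-705 EGFP reporter cells, 500/well, compound 2 d at 37C; correct splicing yields fluorescent EGFP. Control: 500 nM antisense PNA. Read-out: total peak GFP intensity.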
row,SMILES,Potency
1,NS(=O)(=O)c1cc2c(cc1C(F)(F)F)NC(Cc1ccccc1)NS2(=O)=O (centres undefined),inactive
2,NC(=O)N/N=C/c1ccc([N+](=O)[O-])o1,inactive
3,Cn1cc[nH]c1=S,inactive
4,CC(C)(C(=O)O)c1ccc(C(O)CCCN2CCC(C(O)(c3ccccc3)c3ccccc3)CC2)cc1 (centres undefined),inactive
5,CSc1ccc2c(c1)C(N1CCN(C)CC1)Cc1ccccc1S2 (centres undefined),inactive
6,CSc1ccc2c(c1)N(CCC1CCCCN1C)c1ccccc1S2 (centres undefined),inactive
7,CNCCC(Oc1ccc(C(F)(F)F)cc1)c1ccccc1 (centres undefined),inactive
8,CC1=C(CC(=O)O)c2cc(F)ccc2/C1=C\c1ccc(S(C)=O)cc1 (centres undefined),inactive
9,CN(C)CCCN1c2ccccc2Sc2ccc(Cl)cc21,inactive
10,OCCN1CCN(CCCN2c3ccccc3Sc3ccc(Cl)cc32)CC1,inactive
11,CN1CCOC(c2ccccc2)c2ccccc2C1 (centres undefined),inactive
12,COc1ccc(Cl)cc1C(=O)NCCc1ccc(S(=O)(=O)NC(=O)NC2CCCCC2)cc1,inactive
13,O=C1c2c(O)cccc2Cc2cccc(O)c21,inactive
14,COC(=O)C1=C(C)NC(C)=C(C(=O)OC)C1c1ccccc1[N+](=O)[O-],inactive
15,CNCC(O)c1ccc(O)c(O)c1 (centres undefined),inactive

# Molecular target: Muscarinic acetylcholine receptor M1 (Rattus norvegicus) (UniProt P08482)
# Experiment: qHTS Assay for Antagonists of Acetylcholine Muscarinic M1 Receptor: Measurement of IP-One Response (AID 944); note: nearly all actives have a fitted effect of over 75% in size
# Details: CHO-M1 cells, IP-One HTRF, antagonist mode; series mostly up to 46.1 µM
# Summary of the method: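 IP1 accumulation measured via TR-FRET between d2-IP1 and Eu-cryptate anti-IP1 antibody after carbachol (200 nM, EC80) stimulation for 30 min; rat M1-transfected CHO cells received compound 10 min before agonist.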
# Sequence of Muscarinic acetylcholine receptor M1 (Rattus norvegicus) (P08482 whole entry, looked up): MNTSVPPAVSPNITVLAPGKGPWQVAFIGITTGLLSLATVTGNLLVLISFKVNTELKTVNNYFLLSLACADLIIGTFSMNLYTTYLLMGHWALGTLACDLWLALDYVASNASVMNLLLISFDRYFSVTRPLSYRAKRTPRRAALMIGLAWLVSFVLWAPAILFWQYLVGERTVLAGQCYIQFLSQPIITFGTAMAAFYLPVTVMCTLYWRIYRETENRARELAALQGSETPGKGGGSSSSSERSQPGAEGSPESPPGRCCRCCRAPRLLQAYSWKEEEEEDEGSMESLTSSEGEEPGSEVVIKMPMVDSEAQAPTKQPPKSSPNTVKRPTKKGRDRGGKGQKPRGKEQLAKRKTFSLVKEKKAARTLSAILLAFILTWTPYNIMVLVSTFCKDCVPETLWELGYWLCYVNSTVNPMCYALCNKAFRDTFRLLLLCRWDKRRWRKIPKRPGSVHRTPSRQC
row,SMILES,Potency
1,C[C@]12C[C@H](O)[C@H]3[C@@H](CCC4=CC(=O)CC[C@@]43C)[C@@H]1CC[C@@H]2C(=O)CO,inactive
2,OCc1cc(C(O)CNCCCCCCOCCCCc2ccccc2)ccc1O (centres undefined),inactive
3,CCCn1cnc2c1c(=O)n(CCCCC(C)=O)c(=O)n2C,inactive
4,NC(=O)c1ncn([C@@H]2O[C@H](CO)[C@@H](O)[C@H]2O)n1,inactive
5,COc1ccc(Cl)cc1C(=O)NCCc1ccc(S(=O)(=O)NC(=O)NC2CCCCC2)cc1,inactive
6,N=c1c[n+](N2CCOCC2)[n-]o1,inactive
7,NC(N)=NCCC[C@H](N)C(=O)O,inactive
8,CCCCCCCCCCCCCCCC(=O)NCCO,inactive

# Molecular target: Pyruvate kinase (Leishmania mexicana) (UniProt Q27686)
# Experiment: qHTS Validation Assay for Inhibitors of Leishmania Mexicana Pyruvate Kinase (AID 945)
# Details: purified L. mexicana pyruvate kinase, enzyme activity, E451W mutant enzyme; series mostly up to 57.5 µM
# Summary of the method: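 Eight-point qHTS titrations; enzyme 0.2 nM LmPYK (E451W mutant); substrates 0.5 mM PEP, 0.1 mM ADP; 7 mM MgCl2; 1 h room temperature; PKLight luminescence normalized to neutral control.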
# Sequence of Pyruvate kinase (Leishmania mexicana) (Q27686 2-499 E452W): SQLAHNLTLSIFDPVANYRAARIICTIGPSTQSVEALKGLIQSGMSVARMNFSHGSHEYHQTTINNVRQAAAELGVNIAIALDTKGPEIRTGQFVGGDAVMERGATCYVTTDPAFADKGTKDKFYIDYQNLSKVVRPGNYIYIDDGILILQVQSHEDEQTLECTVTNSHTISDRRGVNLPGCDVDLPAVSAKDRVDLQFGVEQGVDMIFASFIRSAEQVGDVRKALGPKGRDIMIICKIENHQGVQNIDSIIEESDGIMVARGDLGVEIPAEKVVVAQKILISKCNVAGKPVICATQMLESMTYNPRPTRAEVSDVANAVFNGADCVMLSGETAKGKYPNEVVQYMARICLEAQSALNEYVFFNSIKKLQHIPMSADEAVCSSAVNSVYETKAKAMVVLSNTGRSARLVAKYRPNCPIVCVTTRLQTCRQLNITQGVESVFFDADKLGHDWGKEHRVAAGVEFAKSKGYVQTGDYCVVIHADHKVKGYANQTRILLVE
row,SMILES,outcome
1,C[C@]12C[C@H](O)[C@H]3[C@@H](CCC4=CC(=O)CC[C@@]43C)[C@@H]1CC[C@@H]2C(=O)CO,inactive
2,NC1CCN(c2cccc(Cl)n2)CC1,inactive
3,CC1=C(CC(=O)O)c2cc(F)ccc2/C1=C\c1ccc(S(C)=O)cc1 (centres undefined),inactive
4,CC(C)NC[C@H](O)c1ccc(O)c(O)c1,inactive
5,CN(C)CCCN1c2ccccc2Sc2ccc(Cl)cc21,inactive
6,OCCN1CCN(CCCN2c3ccccc3Sc3ccc(Cl)cc32)CC1,inactive
7,OCc1cc(C(O)CNCCCCCCOCCCCc2ccccc2)ccc1O (centres undefined),inactive
8,CCCn1cnc2c1c(=O)n(CCCCC(C)=O)c(=O)n2C,inactive
9,C[C@]12CC[C@@H]3c4ccc(O)cc4CC[C@H]3[C@@H]1CCC2=O,inactive
10,COc1ccc(Cl)cc1C(=O)NCCc1ccc(S(=O)(=O)NC(=O)NC2CCCCC2)cc1,inactive
11,N=c1c[n+](N2CCOCC2)[n-]o1,inactive
12,COC(=O)C1=C(C)NC(C)=C(C(=O)OC)C1c1ccccc1[N+](=O)[O-],inactive
13,NC(N)=NCCC[C@H](N)C(=O)O,inactive
14,CCCCCCCCCCCCCCCC(=O)NCCO,inactive

# Test system: not listed separately
# Experiment: MultiTox-Fluor Cytotoxicity Assay - LYMP1-001 - Dead Cells (AID 946);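 note: cells exposed to compound for 16 h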; note: potency is the fitted concentration of half-maximal effect
# Details: LYMP1-001 lymphoblastoid cells, dead-cell protease fluorescence; series mostly up to 92.2 µM
# Summary of the method: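 LYMP1-001 lymphoblastoid cells (2500/well) treated 16 h at 37 C. Dead-cell protease cleavage of bis-AAF-R110 read at Ex/Em 485/520. Normalized to DMSO and 15 uM tetraoctylammonium bromide; AC50 from Hill fits.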
row,SMILES,Potency
1,NC(=O)N/N=C/c1ccc([N+](=O)[O-])o1,inactive
2,C[C@]12C[C@H](O)[C@H]3[C@@H](CCC4=CC(=O)CC[C@@]43C)[C@@H]1CC[C@@H]2C(=O)CO,inactive
3,NC(=O)c1ncn([C@@H]2O[C@H](CO)[C@@H](O)[C@H]2O)n1,inactive
4,Cc1c(O)cccc1C(=O)N[C@@H](CSc1ccccc1)[C@H](O)CN1C[C@H]2CCCC[C@H]2C[C@H]1C(=O)NC(C)(C)C,31.6 µM (active)
5,O=C1c2c(O)cccc2Cc2cccc(O)c21,inactive
6,NCCNCCNCCN,inactive

# Test system: not listed separately
# Experiment: MultiTox-Fluor Cytotoxicity Assay - LYMP1-001 - Live Cells (AID 947); note: potency is the fitted concentration of half-maximal effect
# Details: LYMP1-001 lymphoblastoid cells, live-cell protease fluorescence viability; series mostly up to 92.2 µM
row,SMILES,Potency
1,NC(=O)N/N=C/c1ccc([N+](=O)[O-])o1,inactive
2,C[C@]12C[C@H](O)[C@H]3[C@@H](CCC4=CC(=O)CC[C@@]43C)[C@@H]1CC[C@@H]2C(=O)CO,inactive
3,NC(=O)c1ncn([C@@H]2O[C@H](CO)[C@@H](O)[C@H]2O)n1,inactive
4,Cc1c(O)cccc1C(=O)N[C@@H](CSc1ccccc1)[C@H](O)CN1C[C@H]2CCCC[C@H]2C[C@H]1C(=O)NC(C)(C)C,39.8 µM (active)
5,O=C1c2c(O)cccc2Cc2cccc(O)c21,inactive
6,NCCNCCNCCN,inactive

# Molecular target: Pyruvate kinase PKM (Homo sapiens) (UniProt P14618)
# Experiment: qHTS Assay for Activators of Human Muscle Pyruvate Kinase (AID 954; active = well fitted curve in the direction sought with a large enough effect, not every such curve was filed as active)
# Details: purified human muscle pyruvate kinase, luciferase-coupled luminescence, 1 h; series mostly up to 57.5 µM
# Summary of the method: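 Compound pinned into substrate mix (0.5 mM PEP, 0.1 mM ADP), then 0.1 nM PKM2 added; 1 h, RT. Stop/detection luciferase reagent added, luminescence read. Normalized to no-inhibition and no-enzyme or reference-inhibitor controls.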
# Sequence of Pyruvate kinase PKM (Homo sapiens) (P14618 whole entry, looked up): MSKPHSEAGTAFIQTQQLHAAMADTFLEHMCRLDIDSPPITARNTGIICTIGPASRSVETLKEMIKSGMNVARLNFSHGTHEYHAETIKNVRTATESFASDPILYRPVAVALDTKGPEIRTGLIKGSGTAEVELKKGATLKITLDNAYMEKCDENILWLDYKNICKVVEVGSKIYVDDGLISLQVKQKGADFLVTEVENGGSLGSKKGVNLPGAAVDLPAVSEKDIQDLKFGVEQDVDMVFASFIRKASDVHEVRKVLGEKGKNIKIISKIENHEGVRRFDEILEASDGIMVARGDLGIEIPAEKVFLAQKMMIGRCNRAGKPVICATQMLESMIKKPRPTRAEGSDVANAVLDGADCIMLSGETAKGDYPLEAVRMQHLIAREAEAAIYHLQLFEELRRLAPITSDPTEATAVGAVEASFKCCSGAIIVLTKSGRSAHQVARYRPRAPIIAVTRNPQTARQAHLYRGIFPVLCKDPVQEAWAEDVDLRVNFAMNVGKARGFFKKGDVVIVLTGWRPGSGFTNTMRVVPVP
row,SMILES,outcome
1,C[C@]12C[C@H](O)[C@H]3[C@@H](CCC4=CC(=O)CC[C@@]43C)[C@@H]1CC[C@@H]2C(=O)CO,inactive
2,NC1CCN(c2cccc(Cl)n2)CC1,inactive
3,CC1=C(CC(=O)O)c2cc(F)ccc2/C1=C\c1ccc(S(C)=O)cc1 (centres undefined),inactive
4,CC(C)NC[C@H](O)c1ccc(O)c(O)c1,inactive
5,CN(C)CCCN1c2ccccc2Sc2ccc(Cl)cc21,inactive
6,OCCN1CCN(CCCN2c3ccccc3Sc3ccc(Cl)cc32)CC1,inactive
7,OCc1cc(C(O)CNCCCCCCOCCCCc2ccccc2)ccc1O (centres undefined),inactive
8,CCCn1cnc2c1c(=O)n(CCCCC(C)=O)c(=O)n2C,inactive
9,C[C@]12CC[C@@H]3c4ccc(O)cc4CC[C@H]3[C@@H]1CCC2=O,inactive
10,NC(=O)c1ncn([C@@H]2O[C@H](CO)[C@@H](O)[C@H]2O)n1,inactive
11,COc1ccc(Cl)cc1C(=O)NCCc1ccc(S(=O)(=O)NC(=O)NC2CCCCC2)cc1,inactive
12,N=c1c[n+](N2CCOCC2)[n-]o1,inactive
13,COC(=O)C1=C(C)NC(C)=C(C(=O)OC)C1c1ccccc1[N+](=O)[O-],inactive
14,NC(N)=NCCC[C@H](N)C(=O)O,inactive
15,CCCCCCCCCCCCCCCC(=O)NCCO,inactive
